The values that follow come from PubChem BioAssay (NCI).

Compounds without any hit were thinned out: in the full panel of roughly 83,000, 20% have a hit.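 Note: values are percent growth. 100 is the growth of untreated cells, values between 100 and 0 indicate rising inhibition; between -100 and 0 indicates cell death.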 Activity calls are given as the source filed them. The calls were made as follows: active = growth percent below 10; inactive = the rest.

The assay concerns MDA-MB-468 breast. The assay can be described thus: NCI-60 one-dose screen, 48 h (100 = growth as untreated, 0 = no growth, -100 = all killed). Particulars: 10 µM unless noted.
For `COc1ccccc1Nc1cc(O)c2c(=O)cc(-c3ccccc3)oc2c1`, the growth was -1.72% (active).

Regarding `Fc1ccc(CNc2c3ccccc3nc3ccccc23)cc1F`, the growth is -10.7% (active). Take `COC(=O)/C(CCC=C(C)C)=C1\[C@@H](OC(C)=O)C[C@@]2(C)[C@H]1C[C@@H](O)[C@H]1[C@@]3(C)CC[C@H](NC(=O)c4cnccn4)[C@@H](C)[C@@H]3CC[C@@]12C`: the growth was 106% (inactive). Regarding `N#CCc1cccc2ccccc12`, the growth was 112% (inactive). In the case of `Cc1ccc(C(=O)Nc2ccccc2C(=O)N/N=C(\c2ccccc2)c2ccccn2)cc1` it was -1.12% (active); in that of `O=C1Nc2ccc3c(c2/C1=C\c1cc2c(cc1Br)OCO2)OCO3`, -11.9% (active); in that of `NC(N)=NC(N)=NCCCc1ccco1`, 107% (inactive).

Take `CCNc1nc2cc(Nc3ccnc4cc(Cl)ccc34)ccc2o1`: the growth was 41.2% (inactive). Regarding `C[C@@H](C[C@H](CC1CC1)c1ccccc1)c1ccc2ccccc2c1`, the growth was 101% (inactive).

In the case of `c1ccc2cc(Cn3c(-c4cccc5ccccc45)[n+](Cc4ccc5ccccc5c4)c4c5ccccc5c5ccccc5c43)ccc2c1`, the growth was -71.4% (active).

On to `Cc1ccc(Nc2nc(SC(C)C)nc(-c3ccccc3)c2C#N)cc1`, for which the growth was 96.7% (inactive). For the compound `CC(=O)Oc1ccccc1C(=O)/C=C/c1cccc([N+](=O)[O-])c1`, the growth was 61.2% (inactive).

For `COc1ccc2occ(C3=C(c4c[nH]c5ccccc45)C(=O)N(O)C3=O)c2c1`, the growth was 95.1% (inactive). Consider `C=C1C(=O)O[C@H]2[C@H]1CC/C(C=Nc1c(N)cc(C(F)(F)F)cc1C(F)(F)F)=C\CC[C@@]1(C)O[C@@H]21`, for which the growth was -58.1% (active). Take `Cc1cccc(-c2cc(O)c(C(=O)N3CCOCC3)s2)c1`: the growth is 14.1% (inactive).

As for `O=C1c2cccnc2C(=O)c2c1c(C(=O)NCCCN1CCCCC1)c1ccccn21`, the growth is -73.9% (active). Take `C#CCOc1cccc(-c2ncc3cc(NC(=O)CCl)ccc3n2)c1`: the growth was -60.6% (active). `Cc1cc(C(=O)Nc2ccc(SC#N)cc2)c(C)o1`: the growth was 96.1% (inactive). To `CCN(CC)CCNC(=O)n1cc(-c2ccncc2)c(-c2ccc(Cl)c(OC)c2)n1` belongs 88.3% (inactive); to `Oc1ccc(-c2cnc(-c3ccccc3)[nH]2)c(O)c1`, 109% (inactive); to `C1CCC([PH+](C2CCCCC2)C2CCCCC2[PH+](C2CCCCC2)C2CCCCC2)CC1.[Au].[CH-]1CCCCC1C1CCCC[N-]1` (stereo not given), -33.9% (active).

On to `Cc1cc(N/N=C/c2nc(-c3ccc(Br)cc3)oc2C)c2cc(Br)ccc2n1`, for which the growth was -5.21% (active). Regarding `COCCn1cc(-c2nc(-c3cn(CCOC)c4ncccc34)cs2)c2cc(F)ccc21`, the growth was -10.9% (active).

For the compound `CCOC(=O)c1cc2c(n1Cc1cccc(OC)c1)-c1oncc1CCC2`, the growth is 11.9% (inactive). As for `CN(C1c2ccccc2Oc2ccccc21)S(=O)(=O)c1cc(Cl)ccc1Cl`, the growth is 18.9% (inactive). Take `O=Cc1ccc(O)c(O)c1`: the growth was 93.4% (inactive). In the case of `O=c1[nH]c(=O)n(C2C[C@H](O)[C@@H](CO)O2)cc1C(F)(F)F` (stereo not given in full) it was 117% (inactive). With `CN(C)c1ncc(C#Cc2c(F)cccc2F)c2ccccc12`, the growth is -7.26% (active).

Consider `Cc1cc(SCc2ccc(Cl)cc2Cl)nc(SCc2ccc(Cl)cc2Cl)n1`, for which the growth is 104% (inactive). To `CC(=O)CCC(=O)OCc1cc(=O)c(O)co1` belongs 101% (inactive); to `C=C(C)[C@@H]1CC[C@]2(C(N)=O)CC[C@]3(C)[C@H](CC[C@@H]4[C@@]5(C)C/C(=C/c6cccnc6)[C@H](O)C(C)(C)[C@@H]5CC[C@]43C)[C@@H]12`, 23.6% [100 µM] (inactive).

On to `CC(C)c1ccccc1NC(=O)N1CCC(C(C)C)CC1`, for which the growth is 99.8% (inactive). Take `OCc1ccccc1F`: the growth is 72.9% (inactive). Regarding `COc1ccc(CN2c3ccccc3Oc3ccccc32)cc1F`, the growth was 44.3% (inactive). To `O=[N+]([O-])c1ccc(NC(=S)NNC(=S)Nc2ccc(Br)cc2)cc1` belongs 82.5% (inactive). As for `N#C/C(=C\c1ccc([N+](=O)[O-])s1)c1nc2cc(Br)ccc2s1`, the growth was 32.4% (inactive). Consider `O=C1CCCN1c1cccc2cccnc12`, for which the growth is 98.8% (inactive). `CC1=NN(c2ccc(S(=O)(=O)O)cc2)C(=O)C1N=Nc1ccc(-c2ccc(N=Nc3ccc(OS(=O)(=O)c4ccc(C)cc4)cc3)c(S(=O)(=O)O)c2)cc1` (stereo not given): the growth is 86.8% (inactive).

In the case of `CCNC(=O)Oc1ccc(/C(=C(\C)c2ccc(Cl)cc2)c2ccc(OCCN3CCCCC3)cc2)cc1`, the growth is 56.5% (inactive). Consider `S=C(NCc1ccc2c(c1)OCO2)N1CCN(c2ncnc3c2oc2ccccc23)CC1`, for which the growth was -11% (active).
